The source of these data is PubChem BioAssay (NCATS).

Structures are written as SMILES. Results filed as inconclusive are left out. A number with no mark means an inactive call. Activity calls are given as the source filed them. Calls follow the shape of the dose curve; as a rule, active = well fitted inhibition curve with a large enough effect; inconclusive = small, poorly fitted or top-dose-only effect; inactive = flat fitted curve, though single readings scatter.
Potency is read from the fitted curve at half-maximal effect.

A short description of this assay: BET inhibitor-based combinations targeting novel dependencies in MECOM-rearranged (r) AML: AML-191 cell line (AID 2202236; also: nearly all actives have a fitted effect of over 35% in size;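 as to viability (% of control): plate controls were vehicle wells for no effect and wells without cells for full effect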). The conditions noted are these: AML-191 viability, CellTiter-Glo luminescence, 48 h; series mostly up to 46 µM; viability (% of control): at the top concentration. The source says: Ecotropic viral insertion site 1 (EVI1) is located on chromosome 3q26.2 as part of the MECOM (MDS and EVI1 complex) locus. Under normal hematopoiesis, EVI1 is a regulator of hematopoietic stem cell maintenance and self-renewal and EVI1 levels decrease as the cells differentiate. In approximately 5-10% of de novo acute myeloid leukemia (AML) EVI1 is aberrantly expressed, including Chromosomal inv(3)(q21;q26.2) or t(3;3)(q21;q26.2) alterations (MECOM-r) that account for about 50% of AML with EVI1 overexpression 31. AMLs with high levels of EVI1 have a poor prognosis and an overall survival time averaging between 10-14 months. EVI1 overexpression confers resistance in leukemia cells, highlighting the need to develop new targeted therapies for EVI1 overexpressing AMLs.
Here, we performed an unbiased chemical drug screening by evaluating the single agent activity of a collection of 2,480 oncology-focused, approved and investigational drugs (NCATS Mechanism Interrogation Plates, MIPE v5.0) against a panel of seven AML cell lines. These included four MECOM-r cell-lines (AML-191, AML-194, UCSD-AML1 and HNT-34) and three non-MECOM-r AMLs (MV4-11, OCI-AML3 and SET-2). Exploiting the mechanistic redundancy built in the library, we identified target-level sensitivities in MECOM-r AML cells and relative activity as compared to other AML subtypes.
A collection of 2480 mechanistically annotated dugs (MIPE v5.0) was used to screen four 3q26.2 rearranged AML cell lines and three non-3q26.2 rearranged AML cell lines. This library purposely exploits redundancy by including multiple inhibitors of key onco-targets, while simultaneously encompassing mechanistic diversity, targeting more than 800 distinct mechanisms of action. Briefly, cells were seeded in 5 uL of growth media using a Multidrop Combi dispenser into 1536 well white polystyrene tissue culture treated plates (Corning) at a density of 500cells/well. For each cell-line, for each of the 2480 drugs in MIPE v5.0 library, an 11-point dose curve was generated via a 1536 pin-tool. Plates were incubated for 48 hr at standard incubator conditions, covered by a stainless steel gasketed lid to prevent evaporation. Cell viability was determined by luminescence based, Cell Titer Glo assay (Promega). In detail, 3 uL of Cell Titer Glo were added to each well and plates were incubated at room temperature for 15 min with a stainless-steel lid in place. Luminescence readings were taken using a Viewlux (PerkinElmer) with a 2 s exposure time per plate. Compound dose-response curves were normalized to DMSO and empty well controls on each plate. Quantitative drug activity data from dose-response curves was determined utilizing area Under the Curve (AUC) and Z-transformed AUC (Z-AUC, a mean-centering transformation applied to each individual cell-line screened).
Take `O=C(O)/C=C/c1ccc(Cn2ccnc2)cc1`: the “viability (% of control)” value was 111%.
As to `CC1=C2C[C@H]3[C@@H](CC[C@@H]4C[C@H](NS(C)(=O)=O)CC[C@@]43C)[C@@H]2CC[C@@]2(C1)O[C@@H]1C[C@H](C)CN[C@H]1[C@H]2C`, the Potency is 20.9 µM (active).
On the same count and under the same terms, the result for `CCS(=O)(=O)Nc1ccc(Oc2ccc(F)cc2F)c(-c2cn(C)c(=O)c3[nH]ccc23)c1` reads 0.0742 µM (active); that for `Cc1ccc(Nc2cc(N[C@@H]3CCCC[C@@H]3N)nnc2C(N)=O)nc1C`, 18.6 µM (active); that for `COc1cc(C)c(/C=C/C(C)=C/C=C/C(C)=C/C(=O)O)c(C)c1C`, 1.86 µM (active).
Regarding `C=CC(=O)Nc1cccc(C)c1Nc1ncc2cc(-c3c(Cl)c(OC)cc(OC)c3Cl)ccc2n1`, the Potency was 13.2 µM (active).
In the case of `C[C@@]12O[C@@H](C[C@]1(O)CO)n1c3ccccc3c3c4c(c5c6ccccc6n2c5c31)CNC4=O`, the Potency is 0.0525 µM (active).
As to `Cc1ccc2nc(NCCN)c3ncc(C)n3c2c1`, the Potency was 5.9 µM (active).
On to `COc1cc2c(cc1OC(C)C)[C@H](c1ccc(Cl)cc1)N(c1ccc(N(C)CC3CCC(N4CCN(C)C(=O)C4)CC3)cc1)C(=O)C2` (stereo not given in full), for which the Potency was 5.9 µM (active).
For `Nc1ccc(F)cc1NC(=O)c1ccc(CNC(=O)/C=C/c2cccnc2)cc1`, the Potency was 16.6 µM (active).
On the same count and under the same terms, as for `COc1ccc([C@@H](O)[C@@H](C)Oc2ccc([C@H]3O[C@H](c4ccc(O[C@H](C)[C@H](O)c5ccc(OC)c(OC)c5)c(OC)c4)[C@H](C)[C@H]3C)cc2OC)cc1OC`, the figure is 18.6 µM (active).
In the case of `C[C@H](CCC(=O)O)[C@H]1CC[C@H]2[C@@H]3[C@@H](O)C[C@@H]4C[C@H](O)CC[C@]4(C)[C@H]3CC[C@]12C`, the “viability (% of control)” value is 105%.
Turning to `O=C(/C=C/c1ccc(CN(CCO)CCc2c[nH]c3ccccc23)cc1)NO`, the Potency was 0.148 µM (active).
Same read-out and setting: as for `C[C@@H]1COCCN1c1cc(C2(S(C)(=N)=O)CC2)nc(-c2ccnc3[nH]ccc23)n1` (stereo not given in full), the figure is 2.63 µM (active).
As for `CC1=NN(c2ccc(C(=O)O)cc2)C(=O)/C1=C/c1ccc(-c2cc(C)c(C)cc2[N+](=O)[O-])o1`, the “viability (% of control)” value is 102%.
Still for that read-out and setting: the result for `CCCCCCCCCCCC(CC1OC(=O)C1CCCCCC)OC(=O)C(CC(C)C)NC=O` (stereo not given) reads 93.8%; that for `CCCNC(=O)c1cn2ncnc(Nc3cc(C(=O)NC4CC4)ccc3C)c2c1C`, 107%; that for `CNC(=O)c1ccc(N2C(=S)N(c3ccc(C#N)c(C(F)(F)F)c3)C(=O)C2(C)C)cc1F`, 85.8%.
Still for that read-out and setting: as for `C=CC(=O)N[C@H]1CCOC[C@H]1Nc1ncc2cc(-c3c(Cl)c(OC)cc(OC)c3Cl)ccc2n1`, the figure is 90.7%; as for `C[C@H]1CN(C2COC2)CCN1c1ccc(Nc2cc(-c3ccnc(N4CCn5c(cc6c5CC(C)(C)C6)C4=O)c3CO)cn(C)c2=O)nc1`, 96.6%; as for `C[N+](C)(C)CC(=O)O`, 103%.
For `NC1=N[C@@]2(c3cc(NC(=O)c4ccc(F)cn4)ccc3F)COC[C@H]2CS1`, the “viability (% of control)” value was 105%.
In the case of `CCC(=O)N1CCOc2c(cc(-c3cc(OC)cc(OC)c3)cc2C(=O)N[C@H]2CCCN(C)C2)C1`, the Potency was 14.8 µM (active).
As for `C=C[C@H]1CN2CCC1C[C@@H]2C(O)c1ccnc2ccc(OC)cc12` (stereo not given in full), the “viability (% of control)” value is 116%.
On the same count and under the same terms, the result for `O=C(O)CNC(=O)c1nc(Cl)c2ccccc2c1O` reads 115%.
Consider `C[C@@H](Oc1ccc2[nH]nc(/C=C/c3cnn(CCO)c3)c2c1)c1c(Cl)cncc1Cl`, for which the Potency was 0.833 µM (active).
Still for that read-out and setting: the result for `Cc1c(NC(=O)c2cc(C(N)=O)nc3cc(F)ccc23)c(C(F)(F)F)nn1Cc1ccc(C(C)(C)C)cc1` reads 16.6 µM (active); that for `CN1CCC(c2c(O)cc(O)c3c(=O)cc(-c4ccccc4Cl)oc23)C1CO` (stereo not given), 0.662 µM (active).
For `O=C(NC1CC1)c1cccc(-c2ccc3c(NC(=O)C4CC4)n[nH]c3c2)c1`, the Potency was 2.95 µM (active).
Turning to `Cc1ccc(Sc2ccccc2N2CCNCC2)c(C)c1`, the Potency is 18.6 µM (active).
Turning to `CN(Cc1ccc(/C=C/C(=O)NO)cc1)CC12CC3CC(CC(C3)C1)C2`, the Potency is 0.148 µM (active).
Still for that read-out and setting: as for `O=C(Nc1cn[nH]c1-c1nc2ccc(CN3CCOCC3)cc2[nH]1)NC1CC1`, the figure is 2.09 µM (active).
In the case of `CS[C@H]1SC[C@@H]2C(=O)N(C)[C@H](C(C)C)C(=O)OC[C@H](NC(=O)c3cnc4ccccc4n3)C(=O)N[C@H](C)C(=O)N(C)[C@H]1C(=O)N(C)[C@H](C(C)C)C(=O)OC[C@H](NC(=O)c1cnc3ccccc3n1)C(=O)N[C@H](C)C(=O)N2C`, the Potency was 0.0132 µM (active).
The same measure, in the same setting: as for `COC(C)(C)CCn1nc(Nc2c(C)cccc2C)c2cnc(Nc3ccc(OCCN4CCCC4)c(F)c3)nc21`, the figure is 14.8 µM (active); as for `NC(=O)/C(=C/n1cnc(-c2cc(C(F)(F)F)cc(C(F)(F)F)c2)n1)c1cncnc1`, 0.263 µM (active).
Still for that read-out and setting: as for `C[C@H]1C[C@@H](n2c(Nc3ccc(OC(F)(F)F)cc3)nc3cc(CCC(=O)O)ccc32)CC(C)(C)C1`, the figure is 26.3 µM (active).
As for `CN(C)C(=O)COC(=O)Cc1ccc(OC(=O)c2ccc(N=C(N)N)cc2)cc1`, the “viability (% of control)” value is 116%.
In the case of `CN(CCOc1ccc(C[C@H](Nc2ccccc2C(=O)c2ccccc2)C(=O)O)cc1)c1ccccn1`, the Potency entry is “inactive”.
On the same count and under the same terms, as for `CN1CCN(c2cccc(Nc3nc4c(-c5ccc(S(C)(=O)=O)cc5)cccn4n3)c2)CC1`, the figure is 5.9 µM (active); as for `CNCCCOc1cc(F)c(-c2c(Cl)nc3ncnn3c2N[C@@H](C)C(F)(F)F)c(F)c1`, 0.0934 µM (active).
